# Source: PubChem BioAssay (National Center for Advancing Translational Sciences (NCATS))
# IkB sig inh – suppresses IkB signaling in ABC-DLBCL reporter cells; ABC-DLBCL IkBa-CBG/CBR dual luciferase ratio, 4 h; response scale: scaled: untreated 0%, proteasome inhibitor 100%; 110,000 compounds, 0.04% hits; Potency, µM (titrated, usually from 57.1 µM), for the others: at the highest dose IkBa stabilization activation; active = well fitted curve in the direction sought with a large enough effect in the signal ratio, not every such curve was filed as active; inconclusive = small, poorly fitted or top-dose-only effect, or a change in a side signal; the % refers to the signal ratio;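 also: the direction sought is a rising ratio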
#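 Curves were fitted separately to fusion (green), unfused (red) and ratio luminescence, then classed by r2, magnitude and activity. Cells: OCI-Ly3, 4 h compound plus doxycycline at 37C; 10 uM MG-132 defined full response.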
# Imprint erasure – induces erasure of genomic imprints in mouse ES cells; mouse ES Peg3-LacZ reporter, beta-gal luminescence, 40 h; Potency, µM (doses to about 60.7 µM), inactives show top-dose activity change, positive = activation, hits mostly activators; 110,000 compounds, 0.02% hits; AID 1948
#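 Each well holds 300 Peg3LacZ-Neo (maternal) female ES cells incubated 40 h at 37C, 5% CO2. LacZ is measured by BetaGlo luminescence, with AC50 and maximum efficacy derived from dose-response curves.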
# p53ts 39C kill – cytotoxicity in p53ts cells at nonpermissive temperature; H1299-p53A138V viability at 39C, ATP luminescence, 24 h; Potency, µM (highest dose often 46.1 µM), without a hit: at the top dose activity change, negative = cell killing, most hits filed as cytotoxic; 130,000 compounds, 1.5% hits; AID 902; also: % is scaled to controls: 0 for no effect and ±100 for the full control effect; nearly all actives have a fitted effect of over 55% in size
# p53ts 32C tox – kills p53ts cells at the permissive temperature. Potency, µM (titrated, usually from 46.1 µM), for the others: at the top dose activity change, negative = cytotoxicity, actives largely listed as cytotoxic. 130,000 compounds, 0.93% hits. H1299-p53A138V at 32C, ATP luminescence viability, 24 h. AID 924;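 also: 0% = DMSO and -100% = full killing by reference compound; nearly all actives have a fitted effect of over 55% in size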
#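 ATP-content luminescence (ATPlite) read-out after 24 h compound exposure at 32C in H1299-p53A138V cells (600/well). Tested up to 46 uM. Normalized to DMSO (0%) and 100 uM tamoxifen (100% killing); Hill-fit AC50.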
# Starred values were filed as active, the others as inactive; ? = inconclusive; · = no result shown; ! = not active in a repeat; [ ] = dose if it differs, or a comment. Only some compounds are listed: those with a hit (about 1.7% of all), similar ones and a draw of the others. Unless noted, calls follow the shape of the dose curve; as a rule, active = well fitted curve in the direction sought with a large enough effect; inconclusive = small, poorly fitted or top-dose-only effect, or another doubt; inactive = no such curve, though single readings can be large; an effect the other way counts as inactive or inconclusive. Potency is read from the fitted curve at half-maximal effect.
SMILES,IkB sig inh,Imprint erasure,p53ts 39C kill,p53ts 32C tox
NC(N)=Nc1ccc2[nH]c3c(c2c1)C[C@]1(O)[C@@H]2Cc4ccc(O)c5c4[C@]1(CCN2CC1CC1)[C@H]3O5,-0.3%,·,25.1µM*,12.6µM*
C=CCN1C[C@@H](C)N([C@H](c2ccc(C(=O)N(CC)CC)cc2)c2cccc(OC)c2)C[C@H]1C,-7.1%,·,14.9%,-5.2%
Nc1ccccc1O.O.O=C(O)[C@H]1[O][Sb][O][C@H]1C(=O)O,?,0.316µM*,?,7.4%[9.22 µM]
COc1ccc2c(c1)[C@]13CCCC[C@@H]1[C@H](C2)NCC3,-2.5%,·,-9.6%,17.7%
Cc1c2ccncc2c(C)c2c1[nH]c1ccccc12,?,-31.4%,12.6µM*,12.6µM*
Ic1ccccc1CN[C@@H]1C2CCN(CC2)[C@H]1C(c1ccccc1)c1ccccc1,-14.3%,·,20µM*,?
C[C@]12Cc3cn4c(nc3C=C1CC[C@H]1[C@@H]2CC[C@@]2(C)[C@H]1CC[C@@]2(O)C#N)nc1ccccc14,?,·,14.1%,?
N[C@H](CCl)C(=O)O,5.6%,·,20.6%,12.9%
C/C=C(\C)C(=O)O[C@@H]1C(C)=C2[C@H]([C@@H]1OC(=O)CCCCCCC)[C@@](C)(OC(C)=O)C[C@@H](OC(=O)CCC)[C@@]1(O)[C@H]2OC(=O)[C@]1(C)O,3.98µM*,·,12.6µM*,25.1µM*
C[N+]1(C)CCc2cc3c(cc2[C@@H]1[C@@H]1OC(=O)c2c1ccc1c2OCO1)OCO3,-2.0%,·,17.6%,-9.8%
O=C(Nc1ccc2oc(-c3cccnc3)nc2c1)c1ccc(-c2cccc(Cl)c2)o1,1.0%,-6.6%[10.9 µM],7.9%,2.2%
CC[C@@]1(O)CC(O)c2c(cc3c(c2O)C(=O)c2c(O)ccc(O)c2C3=O)C1C(=O)OC (stereo partly specified),·,-13.7%,12.6µM*,?
CC1=CC(=O)c2c(O)cccc2C1=O,·,-35.7%,10µM*,6.31µM*
Nc1ccccc1C(=O)O,3.8%,1.4%,-5.3%,-0.9%[1.84 µM]
CC(=O)OC1CC(OC(C)=O)[C@]2(C)C(CC(OC(C)=O)[C@]3(C)C2CC[C@@]2(C)C(c4ccoc4)C[C@H]4O[C@]432)C1(C)C (stereo partly specified),·,-1.0%,1.4%,-3.5%
O=C(CSc1oc(-c2ccccc2)nc1S(=O)(=O)c1ccc(Cl)cc1)Nc1ccc(F)cc1,?,4.7%[10.9 µM],12.6µM*,?
Oc1ccc2c3c1O[C@H]1c4[nH]c5ccccc5c4C[C@@]4(O)C(C2)N(CC2CC2)CCC314 (stereo partly specified),·,-8.1%,·,·
COc1ccc(-c2cc(=O)c3cc(OCC(=O)OC(C)C)ccc3o2)cc1,?,-19.4%[10.9 µM],3.16µM*,3.16µM*
C=CCCN1C[C@@H]2C[C@H](C1)c1cccc(=O)n1C2,2.2%[11.4 µM],·,·,·
O=CN1C[C@H]2C[C@@H](C1)c1cccc(=O)n1C2,0.1%[11.4 µM],·,·,·
O=C1C=CC(=O)c2c1ccc1c2ccc2ccccc21,?,-37.8%[16.8 µM],10.9%[20.6 µM],10µM*
C=C(C)CN1CC[C@@]23c4c5ccc(O)c4O[C@H]2c2[nH]c4ccccc4c2C[C@]3(O)[C@@H]1C5,?,-10.8%,31.6µM*,?
Cc1cc2c(C(C)C)c(O)c(O)c(C=O)c2c(O)c1-c1c(C)cc2c(C(C)C)c(O)c(O)c(C=O)c2c1O,?,-22.4%,20µM*,20µM*!
C[C@@H]1Cc2cc3c(cc2C(c2ccc(N)cc2)=NN1)OCO3,1.5%,·,12.6%,4.7%
CC[C@]1(O)CC(O[C@@H]2CC(N(C)C)C(O)C(C)O2)c2c(cc3c(c2O)C(=O)c2c(O)cccc2C3=O)C1C(=O)OC (stereo partly specified),·,-40.9%,?,-17.1%
CCOc1ccc(NC(=O)CSc2oc(-c3ccccc3)nc2S(=O)(=O)c2ccc(Cl)cc2)cc1,-3.4%,-34.4%[10.9 µM],2µM*,?
CC(=O)OC1C[C@@]2(C)C(c3ccoc3)C[C@H]3O[C@@]32[C@@]2(C)C(=O)C(O)=C3C(C)(C)C(=O)C=C[C@]3(C)C12 (stereo partly specified),·,-30.3%,?,1.58µM*
CCCCOc1ccc(CN2C(=O)C(=O)c3cc(C)ccc32)cc1OC,2.6%,-34.0%[10.9 µM],10µM*,12.1%
COc1cccc(-c2cc(C(=O)Nc3cnn(Cc4ccc(Cl)cc4Cl)c3)no2)c1,3.9%,-7.2%[10.9 µM],10µM*,?
